AHR act: human AHR activation. AHR-responsive luciferase reporter cells, luminescence. hit rate 2.5% among 320,000. P35869. activation, % at 5 µM; in the data active means activation above about 47%;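 further: 0% = vehicle wells and 100% = reference agonist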
MITF act: increases MITF-driven TRPM1 promoter luciferase signal; activation, % at 12.5 µM; AID 588334; SK-MEL-5 TRPM1-promoter luciferase, 24 h; % of positive control, neutral wells = 0; hit rate 0.75% among 300,000;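 active means mean activation of at least 80% with every replicate also reaching 80%; inconclusive means mean reaches 80% but some replicate falls short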;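 further: 0% = neutral control wells and 100% = parthenolide positive control wells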
Wnt act: Wnt/beta-catenin pathway activation | Wnt/beta-catenin reporter cell assay, activator, plate reader | activation, % at 9.35 µM | hit rate 1.2% among 300,000 | AID 743398; in the data active means activation above about 30%, passing the limit was not always enough; inconclusive means no clear call, values can overlap the other calls;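 further: 0% = neutral control wells and 100% = positive control wells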
GAA850 FXN act: increases GAA850 frataxin promoter reporter activity; HEK293 lucGAA850 FXN promoter luciferase reporter, 24 h; percent of 10 µM SAHA response; activation, % at 6 µM; hit rate 0.56% among 360,000; AID 540364;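 active means activation above the average of all compounds screened plus 3 SD, cutoff fixed separately per campaign, cut at about 7.5% in these data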;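 further: 0% = DMSO wells and 100% = 10 µM SAHA wells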
esBAF inh: inhibitors of esBAF chromatin remodeling in mouse ES cells; Bmi1-luciferase knock-in reporter, 24 h; 100% = twice the neutral-well signal; reporter increase, % at 12.5 µM; hit rate 2% among 350,000; in the data active means activation above about 40%; inconclusive means no clear call, values can overlap the other calls;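 further: 0% = median of the plate's neutral control wells and 100% = double that signal; a rise in the Bmi1 reporter signal indicates esBAF inhibition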
An asterisk follows results filed as active; ? = inconclusive; . = no result given; ! = a repeat was not active. A selection: hits, their analogues and other compounds. The true share with any hit is near 4.2%.

SMILES	AHR act	MITF act	Wnt act	GAA850 FXN act	esBAF inh
CC(=N)c1c(O)c2ccccc2oc1=O	13	16	8	1	.
C/C=C/c1cnc2c(c1)C(=O)N([C@H](C)CO)C[C@@H](C)[C@@H](CN(C)C(=O)Cc1ccccc1)O2	.	.	.	.	1
C[C@H](CO)N1C[C@H](C)[C@H](CN(C)C(=O)Nc2ccccc2)Oc2ccc(NS(C)(=O)=O)cc2C1=O	.	.	.	.	3
CN(C)C(=O)c1ccc(-c2ccc([C@@H]3[C@@H](C#N)N(C(=O)C4CC4)[C@H]3CO)cc2)cc1	.	.	.	.	7
O=C(c1cc2ccccc2oc1=O)N(Cc1ccco1)C1CCS(=O)(=O)C1 (stereo not given)	0	75	.	7	82*
CC(C)Cc1ccc(/C=C/C(=O)NC2CC2)cc1	7	80	54*	4	49*
O=C1C=C(c2ccccc2)CC(/C=C/c2ccccc2)C1 (stereo not given)	75*	2	6	0	.
COc1ccc(NC(=O)c2ccccc2NC(=O)NC2CCCCC2)cc1	4	35	8	0	31
COc1ccc(OC)c(C=Nc2ccccc2-c2nc3ccccc3[nH]2)c1	87*	27	0	4	.
c1ccc(NCCc2ccccn2)cc1	.	49	17	1	46*
COc1cccc(C(=O)Nc2nc(-c3ccc4c(c3)OCO4)cs2)c1	68*	.	-1	0	2
Cc1ccc(N2C(=O)c3ccccc3NC2C(C)Cc2ccc3c(c2)OCO3)cc1 (stereo not given)	7	.	.	-3	52*
Nc1c(C(=O)Nc2nccs2)sc2nc(-c3cccs3)cc(C(F)(F)F)c12	65*	-8	.	-1	9
CC(C)NC(=O)N(C)C[C@H]1Oc2ncc(C#CCC3CCCC3)cc2C(=O)N([C@@H](C)CO)C[C@H]1C	.	.	.	.	-2
COCC#Cc1ccc2c(c1)O[C@H](CN(C)C(=O)CN(C)C)[C@H](C)CN([C@H](C)CO)S2(=O)=O	.	.	.	.	-4
COc1ccc(C(O)c2ncc(-c3ccccc3OC)[nH]2)cc1 (stereo not given)	.	.	-1	1	0
C[C@@H]1CCCCO[C@H](CN(C)Cc2ccc3c(c2)OCO3)[C@H](C)CN([C@H](C)CO)C(=O)c2cc(NS(=O)(=O)c3ccccc3)ccc2O1	.	.	.	.	0
O=S1(=O)N=C(Nc2ccc(O)cc2)c2ccccc21	2	-4	-1	1	.
N/C(=N\OC(=O)c1ccc([N+](=O)[O-])cc1)c1ccc(Br)cc1	-1	.	16	-2	34
CNC(C)C#Cc1ccc2c(=O)c3ccccc3oc2c1 (stereo not given)	18	71	38*	5	51*
Cc1ccc2[nH]c3c(c2c1)CCc1cn[nH]c1-3	53*	19	.	-4	12
COCCOC(=O)C1=C(C)NC2=C(C(=O)CC(c3cccs3)C2)C1c1ccsc1 (stereo not given)	50*	-13	.	-1	10
O=C(/C=C/c1ccccc1Cl)NCCc1ccccc1	6	87*	-2	3	55*
C[C@H](CO)N1C[C@H](C)[C@@H](CN(C)CC2CCCCC2)Oc2ccc(NS(=O)(=O)c3ccccc3)cc2C1=O	.	.	.	.	-4
c1ccc2[nH]c(-c3ccc4c(c3)OCO4)nc2c1	1	.	-1	3	.
SMILES	AHR act	MITF act	Wnt act	GAA850 FXN act	esBAF inh
Cc1cc2c(C)ccc(C)c2nc1SCC(=O)c1cccs1	58*	.	-8	3	5
Cc1ccc(S(=O)(=O)NCC[C@H]2CC[C@H](NC(=O)c3cccc(F)c3)[C@@H](CO)O2)cc1	.	.	.	.	1
NC(=O)C1CCCN(C(=O)c2ccc(-c3cccc(Cl)c3Cl)o2)C1 (stereo not given)	.	80	38*	3	75*
O=C(Nc1ccc(-c2ccccc2)cc1)[C@@H]1[C@@H](CO)[C@@H]2Cn3c(cccc3=O)[C@H]1N2Cc1cncnc1	.	.	.	.	-2
O=C(Oc1ccc(-c2cnc3ccccc3n2)cc1)c1ccco1	-1	?	69*	5	8
Cc1cc(C)c(-c2cc(NC(=O)CSc3nncn3C)n(-c3ccccc3)n2)cc1C	64*	2	.	2	-1
Cn1nnc(NC(=O)c2ccc(C(C)(C)C)cc2)n1	22	.	.	0	46*
CCCNC(=O)N[C@@H]1CC[C@H](CCNS(=O)(=O)c2cccc(F)c2)O[C@H]1CO	.	.	.	.	1
Cc1ccc(-c2cc(C(=O)NC3=NCCS3)c3ccccc3n2)cc1C	15	45	40*	4	.
CCc1ccccc1NC(=O)c1cnc2scc(C)n2c1=O	40	.	1	2	56*
COCCNC(=O)CSc1nc2ccc(N3CCOCC3)cc2c(=O)n1CCc1ccccc1	73*	.	8	-1	18
CCOc1ccc(N2CC(=O)N/C2=N\c2nc(C)cc(C)n2)cc1	50*	7	.	0	-16
CS(=O)(=O)Nc1cccc(NC(=O)c2cccc3c(-c4ccc(F)c(F)c4)coc23)c1	.	.	-1	1	52*
COc1cc2c(cc1NC(=O)COC(=O)[C@@H](NC(=O)c1ccccc1F)C(C)C)oc1ccccc12	59*	5	5	1	.
C[C@H](CO)N1C[C@H](C)[C@H](CN(C)Cc2ccccn2)Oc2ncc(C#C[C@@H](C)O)cc2C1=O	.	.	.	.	-1
O=C(CN1C(=O)COc2ccccc21)c1ccc(Cl)cc1	50*	.	-1	4	-1
C(/C=C/c1ccccn1)=C\c1ccccc1	6	65	42*	3	.
CCNC(=S)NNC(=O)c1csc(C(C)C)c1	5	24	20	4	50*
Cc1ccc(NC(=O)N2CCc3ccccc32)cc1C	-5	37	-1	2	.
COc1ccc2nc(NC(=O)c3ccccc3[N+](=O)[O-])sc2c1	4	16	8	0	50*
Cc1ccccc1N=Nc1c(O)[nH]c2ccccc12	48*	.	-1	1	.
C[C@@H]1CCCCO[C@@H](CN(C)S(=O)(=O)c2cn(C)cn2)[C@H](C)CN([C@@H](C)CO)C(=O)c2cc(NC(=O)c3ccncc3)ccc2O1	.	.	.	.	7
Cc1noc(C)c1NC(=O)N(C)C[C@@H]1OCCCC[C@@H](C)Oc2ccc(NS(=O)(=O)c3ccc(F)cc3)cc2C(=O)N([C@H](C)CO)C[C@H]1C	.	.	.	.	1
Cc1ccc(NC(=O)c2ccc(Cl)nc2)cc1	20	22	8	4	.
O=[N+]([O-])c1ccccc1N/N=C\c1ccccc1Cl	8	41	.	4	62*
SMILES	AHR act	MITF act	Wnt act	GAA850 FXN act	esBAF inh
COc1ccc(-c2cnn3c4c(c(C)nc23)CCN4C2CCCC2)cc1OC	11	16	-5	5	2
O=C(C[C@@H]1CC[C@@H](NC(=O)Nc2cc(F)ccc2F)[C@@H](CO)O1)Nc1ccc(-c2ccccc2)cc1	.	.	.	.	13
N#C/C(=C/c1ccc(N2CCCCCC2)o1)c1cccc(F)c1	0	86*	.	6	30
COc1cccc(OC)c1C(=O)Nc1nc2cc3c(cc2s1)OCO3	54*	14	6	0	-8
CCCc1cc(C(=O)Nc2cccc(Cl)c2C)no1	-3	50	14	6	58*
CC(NC(=O)c1cc(COc2ccc3ncccc3c2)on1)c1ccc(F)cc1 (stereo not given)	-5	-11	-4	-2	-14
